{"source": "PubChem BioAssay (NCI)", "note": "This is part of a sample that, as a whole, favours compounds with a hit. Of some 83,000 tested, about 20% had one in any assay.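 Each cell line was grown in a 96-well plate and treated with one concentration of compound for 48 hours. Values below 10 were considered active.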 Values without a mark were called inactive. Calls of active or inactive are those of the source.", "data": [{"system": "HL-60(TB) leukemia", "assay": "NCI-60 one-dose screen, 48 h (100 = growth as untreated, 0 = no growth, -100 = all killed)", "details": "10 µM unless noted", "values": [{"smiles": "S=C(c1cccs1)N1CCN(c2cccc(Cl)c2)CC1", "growth": "90.8%"}, {"smiles": "COc1ccc(-n2nc(C)c3c(Nc4ccc(NC(=O)Nc5cc(C(F)(F)F)ccc5F)cc4)ncnc32)cc1", "growth": "45.8%"}, {"smiles": "O=C(Nc1cccc(-n2cc(-c3ccncc3)c(-c3ccc(O)c(Cl)c3)n2)c1)c1ccc(Cl)c(Cl)c1", "growth": "33.9%"}, {"smiles": "COc1cc(C(=O)/C=C/c2cc(-c3ccc4c(c3)OCO4)n[nH]2)cc(OC)c1OC", "growth": "-16.6% (active)"}, {"smiles": "CC1=C(NCCN2CCCC2)C(=O)c2c(OCc3ccc(C(F)(F)F)cc3)cccc2C1=O", "growth": "-20.6% (active)"}, {"smiles": "Cc1cc(C2(c3ccc(O)c(C)c3)OS(=O)(=O)c3ccccc32)ccc1O", "growth": "79%"}, {"smiles": "Cn1c(N)c(N=Nc2ccc(S(=O)(=O)Nc3nccs3)cc2)c(=O)n(C)c1=O", "growth": "94.6%"}, {"smiles": "CSc1ccc(OC(C)=O)cc1C", "growth": "97.7%"}, {"smiles": "COc1ccc2[nH]c(=O)c(/C=C/C(=O)c3ccc(Nc4nccc(-c5ccc6ccccc6c5)n4)cc3)cc2c1", "growth": "97.6%"}, {"smiles": "CCN1CCC[C@H]1c1cc(O)c2c(c1OC)C[C@H]1C[C@H]3[C@H](N)C(=O)C(C(N)=O)=C(O)[C@@]3(O)C(=O)C1=C2O", "growth": "-49.2% (active)"}, {"smiles": "CCCCCC(C)c1ccc(O)c(C)c1", "note": "(configuration not stated)", "growth": "91.4%"}, {"smiles": "Cc1ccc(C(=O)N2C/C(=C/c3ccc(F)cc3)C(=O)/C(=C/c3ccc(F)cc3)C2)cc1", "growth": "81.6%"}, {"smiles": "O=C(/C=C/c1ccc(Cl)cc1)c1ccc(-n2cc(CN3CCN(c4cc5c(cc4F)c(=O)c(C(=O)O)cn5C4CC4)CC3)nn2)cc1", "growth": "99%"}, {"smiles": "CCOC(=O)Cn1c(-c2nonc2NC(=O)c2ccccc2F)nc2ccccc21", "growth": "35.1%"}, {"smiles": "Cc1cc(O)cc(-c2c(-c3ccnc(-c4cccnc4)c3)cnn2C)c1", "growth": "46%"}, {"smiles": "COc1cc2c(cc1O)CC[C@@H]1[C@@H]2CC[C@]2(C)[C@@H](NCCN(C)C)CC[C@@H]12", "growth": "-67.7% (active)"}, {"smiles": "O=C(Nc1cccc(-n2cc(-c3ccncc3)c(-c3ccc(Cl)c(O)c3)n2)c1)c1ccccc1", "growth": "167%"}, {"smiles": "CC1Cc2ccccc2O1", "note": "(configuration not stated)", "growth": "102%"}, {"smiles": "CCCCCCCCCCCCCCCCn1cc[n+](C)c1", "growth": "45.7%"}, {"smiles": "COc1ccc(-c2cc(-c3ccc(N(C)C)cc3)nc(NC(=O)c3ccncc3)n2)cc1", "growth": "113%"}, {"smiles": "COc1ccc(/C=C2\\CN(Cc3cn(CCNc4ccnc5cc(Cl)ccc45)nn3)C/C(=C\\c3ccc(OC)c(OC)c3)C2=O)cc1OC", "growth": "-11.3% (active)"}, {"smiles": "Cn1c2c(c3ccc(-c4ccn[nH]4)cc3c1=O)C(=O)c1ccccc1-2", "growth": "-17.7% (active)"}, {"smiles": "COc1ccc(OC)c2c1[nH]c(=O)c1c3ccccc3cn21", "growth": "-49.3% (active)"}, {"smiles": "O=C1CCCC1[n+]1ccccc1", "note": "(configuration not stated)", "growth": "88.1%"}, {"smiles": "O=C(c1ccccc1)c1ccccc1-c1ccccc1", "growth": "-4.58% (active)"}, {"smiles": "CC1(C)[C@H](O)CC[C@]2(C)[C@@H]1CC[C@@]13C[C@@H](CC[C@H]12)[C@@](O)(CO)C3", "growth": "106%"}, {"smiles": "CC1(C)N=C(N)N=C(N)N1c1cccc(CN)c1", "growth": "86.8%"}]}]}
